From PubChem BioAssay AID1159602 (The Scripps Research Institute Molecular Screening Center, 2016)
Screen size: about 22,000 compounds; about 220 (1%) were called active. The list comes from a sample in which actives are over-represented; it also holds similar structures and randomly drawn compounds. A number with no mark means an inactive call. No stated cut-off is given here; in the data, active means inhibition above about 35%; inactive means the rest.

These compounds were tested against Mitogen-activated protein kinase kinase kinase 5 (Homo sapiens) (UniProt Q99683) (assay: ASK1 kinase inhibitors, primary screen, biochemical, AlphaScreen (AID 1159602;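 further: 0% = median of compound wells and 100% = no enzyme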)). Conditions: AlphaScreen MKK6 phosphorylation by ASK1, luminescence; at 7.44 µM; hits give high values.
Sequence of Mitogen-activated protein kinase kinase kinase 5 (Homo sapiens) (Q99683 whole entry, looked up): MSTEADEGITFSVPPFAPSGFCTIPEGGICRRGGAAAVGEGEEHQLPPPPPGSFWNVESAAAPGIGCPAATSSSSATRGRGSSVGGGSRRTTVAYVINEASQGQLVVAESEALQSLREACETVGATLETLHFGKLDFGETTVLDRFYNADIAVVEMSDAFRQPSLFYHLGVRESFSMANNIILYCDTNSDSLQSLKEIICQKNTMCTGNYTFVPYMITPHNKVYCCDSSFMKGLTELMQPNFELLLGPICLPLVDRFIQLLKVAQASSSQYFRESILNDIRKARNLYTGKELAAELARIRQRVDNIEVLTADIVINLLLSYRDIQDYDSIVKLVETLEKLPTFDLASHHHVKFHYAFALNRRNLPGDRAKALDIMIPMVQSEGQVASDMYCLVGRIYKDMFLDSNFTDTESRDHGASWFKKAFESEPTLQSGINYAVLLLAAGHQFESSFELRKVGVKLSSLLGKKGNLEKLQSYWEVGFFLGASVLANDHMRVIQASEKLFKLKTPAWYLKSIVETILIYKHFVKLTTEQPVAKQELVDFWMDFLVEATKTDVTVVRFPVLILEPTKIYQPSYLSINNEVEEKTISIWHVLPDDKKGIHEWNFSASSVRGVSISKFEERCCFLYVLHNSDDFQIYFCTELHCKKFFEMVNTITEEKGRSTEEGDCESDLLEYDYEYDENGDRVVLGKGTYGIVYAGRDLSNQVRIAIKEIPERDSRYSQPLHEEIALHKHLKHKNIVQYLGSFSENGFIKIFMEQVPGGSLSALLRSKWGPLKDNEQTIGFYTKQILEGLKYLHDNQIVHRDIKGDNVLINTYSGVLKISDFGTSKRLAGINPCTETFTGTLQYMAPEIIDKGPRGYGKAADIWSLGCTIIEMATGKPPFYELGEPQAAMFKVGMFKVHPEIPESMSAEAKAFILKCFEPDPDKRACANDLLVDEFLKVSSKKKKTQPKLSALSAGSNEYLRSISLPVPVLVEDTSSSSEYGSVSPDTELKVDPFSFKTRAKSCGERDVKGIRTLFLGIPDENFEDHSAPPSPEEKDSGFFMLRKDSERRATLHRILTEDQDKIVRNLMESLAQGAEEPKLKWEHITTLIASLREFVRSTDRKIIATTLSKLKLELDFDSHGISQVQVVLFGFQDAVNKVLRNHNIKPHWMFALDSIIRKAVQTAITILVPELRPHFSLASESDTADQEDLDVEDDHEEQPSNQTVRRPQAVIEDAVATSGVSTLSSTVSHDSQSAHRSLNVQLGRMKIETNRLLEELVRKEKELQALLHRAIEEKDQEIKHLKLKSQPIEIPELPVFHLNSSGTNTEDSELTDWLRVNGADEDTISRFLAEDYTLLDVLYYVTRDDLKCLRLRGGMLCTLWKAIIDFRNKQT

Compared with `O=C(NCCO)c1ccc2nc(NCCN3CCOCC3)sc2c1`, `O=C(NCCN1CCOCC1)c1ccc2nc(N3CCCC3CO)sc2c1` (stereo not drawn) is higher in inhibition: -9.95% for the first, 3.28% for the second.

Compared with `COc1nc(Nc2ccccc2)nc(-c2csc3ccccc23)n1`, `Cc1cc(NC2CCN(Cc3ccccc3)CC2)nc(Nc2ccccc2)n1` is higher in inhibition: -2.87% for the first, 12.7% for the second.

First: c1csc(-c2ccnc(Nc3ccc(N4CCOCC4)cc3)n2)c1
Second: CCNc1nc(C)cc(Nc2ccc(N3CCOCC3)cc2)n1
The inhibition of the first is lower: 13.2% for the first, 30.4% for the second.

First: CCCNc1nc(-c2cccc(C(C)=O)c2)ncc1C
Second: CCCNc1nc(-c2cccc(C(C)=O)c2)nc2nc[nH]c12
The inhibition of the first is lower: -6.63% for the first, 6.62% for the second.

Compared with `O=C(Nc1ccc2[nH]ncc2c1)C1CCN(C(=O)[C@H](O)c2cccc(Cl)c2)C1` (stereo partly drawn), `O=C([C@@H](O)CSc1ccc(Br)cc1)N1CCC(Nc2ccc3[nH]ncc3c2)CC1` is higher in inhibition: -11.7% for the first, -0.23% for the second.

Compared with `CC(C)n1cnc2c(NC3CCN(Cc4ccccc4)CC3)nc(-c3ccc(N4CCOCC4)nc3)nc21`, `CC(C)n1cnc2c(NC3CCN(Cc4ccccc4)CC3)nc(NC3CCN(Cc4ccccc4)CC3)nc21` is lower in inhibition: 11% for the first, 8.61% for the second.

First: O=C1CCCN1CCCNc1cc(NCc2cccnc2)ncn1
Second: c1ccc(OCCNc2cc(NCc3ccc4c(c3)OCO4)ncn2)cc1
The inhibition of the first is lower: 2.26% for the first, 11.6% for the second.

First: CCN(CC)C(=O)C1CCCN(c2nc3ncnc(NCCN4CCOCC4)c3[nH]2)C1 (stereo not drawn)
Second: FC(F)(F)c1cccc(CNc2ncnc3nc(N4CCOCC4)[nH]c23)c1
The inhibition of the first is higher: 1.62% for the first, -25.3% for the second.

Compared with `O=C(NC1CC1)c1ccc(-c2ncc(C(=O)Nc3ccc(N4CCOCC4)cc3)s2)cc1`, `O=C(Cc1cccc(Br)c1)Nc1cnn(-c2cccc(C(=O)Nc3ccc(N4CCOCC4)cc3)c2)c1` is lower in inhibition: 1.95% for the first, -2.11% for the second.

Going from `Nc1cccc(-c2ccc(C(=O)NCc3nc4ccccc4[nH]3)s2)c1` to `CC(=O)c1cccc(-c2ccc(C(=O)Nc3ccccc3)s2)c1`, the inhibition falls from 7.11% to -3.18%.

First: CCCNc1nc(-c2ccc(C(=O)N3CCN(C)CC3)cc2)nc2c1ncn2C(C)C
Second: NC(=O)c1ccc(-c2nc(NCCO)c3ncn(-c4ccsc4)c3n2)cc1
The inhibition of the first is lower: -4.93% for the first, 0.26% for the second.

Compared with `O=C(NC1CC1)c1ccc(-c2nc(NC3CC3)c3ncn(C4CCCCC4)c3n2)cc1`, `O=C(NC1CC1)c1ccc(-c2nc(NC3CCN(Cc4ccccc4)CC3)c3ncn(C4CCCCC4)c3n2)cc1` is higher in inhibition: -4.59% for the first, 9.66% for the second.

Compared with `Cc1[nH]ncc1-c1ccc(NC(=O)CCc2ccccc2)cc1`, `COC(=O)c1cccc(-n2ncc3cc(Nc4ccccc4)ccc32)c1` is lower in inhibition: 1.62% for the first, -20.5% for the second.

Going from `O=C(NC1CC1)c1ccc(-c2nc(C(=O)NCc3cccc(C(F)(F)F)c3)cs2)cc1` to `Cc1noc(C)c1-c1cc(C(=O)NCc2cccc(C(F)(F)F)c2)ccn1`, the inhibition rises from -7.56% to 1.72%.

First: c1ccc(CN2CCC(Nc3nc(NCc4ccc5c(c4)OCO5)nc4c3ncn4C3CCCCC3)CC2)cc1
Second: c1ccc(CN2CCC(Nc3nc(Nc4ccc(N5CCOCC5)cc4)c4ncn(C5CCCCC5)c4n3)CC2)cc1
The inhibition of the first is higher: 24.9% for the first, 22.4% for the second.

First: FC(F)(F)c1ccc(Cn2cnc3c(NC4CCN(Cc5ccccc5)CC4)nc(Nc4nccc5ccccc45)nc32)cc1
Second: FC(F)(F)c1ccc(Cn2cnc3c(Nc4ccc(Oc5ccccc5)cc4)nc(N4CCOCC4)nc32)cc1
The inhibition of the first is lower: 7.54% for the first, 18% for the second.

First: FC(F)(F)c1cnc(Nc2ccc(N3CCOCC3)cc2)cc1-n1ncc2ccccc21
Second: FC(F)(F)c1ccc(Cn2cnc3c(NCc4cccc(C(F)(F)F)c4)nc(Nc4ccc(N5CCOCC5)cc4)nc32)cc1
The inhibition of the first is lower: -0.62% for the first, 12.8% for the second.

Compared with `COc1cc(Nc2nc(NCc3cccc(C(F)(F)F)c3)c3ncn(-c4ccsc4)c3n2)cc(OC)c1OC`, `FC(F)(F)c1cccc(CNc2nc(N3CCOCC3)nc3c2ncn3-c2ccsc2)c1` is lower in inhibition: 15.7% for the first, 8.31% for the second.

Going from `c1ccc(CNc2nc(N3CCN(c4ccccn4)CC3)nc3c2ncn3-c2ccsc2)cc1` to `c1ccc(N2CCN(c3nc(NCc4nc5ccccc5[nH]4)c4ncn(-c5ccsc5)c4n3)CC2)nc1`, the inhibition falls from 19.3% to -8.09%.

First: O=C1CCCN1CCn1cnc2c(NCc3cccc(C(F)(F)F)c3)nc(N3CCN(Cc4ccc5c(c4)OCO5)CC3)nc21
Second: O=C1CCCN1CCCNc1nc(N2CCN(Cc3ccc4c(c3)OCO4)CC2)nc2c1ncn2-c1ccccc1
The inhibition of the first is higher: 15.8% for the first, 14.4% for the second.

Going from `O=C(Nc1ccncc1)OC1CCN(C(=O)[C@H](O)COc2ccc(Br)cc2)CC1` to `CC(C)(C)OC(=O)N1CCC(CC(=O)Nc2ccnn2-c2cccc(C(=O)Nc3ccc(N4CCOCC4)cc3)c2)CC1`, the inhibition rises from -3.38% to 7.81%.

First: Cc1noc(C)c1-c1nc(NC2CC2)c2ncn(-c3ccsc3)c2n1
Second: Cc1nn(C)c(C)c1-c1nc(NCCc2ccc(O)cc2)c2ncn(CCN3CCCC3=O)c2n1
The inhibition of the first is higher: -7.13% for the first, -10.9% for the second.

Compared with `COc1cc2nc(N3CCN(c4ccccn4)CC3)nc(NCc3nc4ccccc4[nH]3)c2cc1OC`, `CCN(CC)C(=O)C1CCCN(c2nc(NCc3cccc(C(F)(F)F)c3)c3cc(OC)c(OC)cc3n2)C1` (stereo not drawn) is higher in inhibition: -8.78% for the first, 3.43% for the second.

Going from `CC(=O)Nc1ccc(NC(=O)c2csc(N3CCC(N4CCOCC4)CC3)n2)cc1` to `COc1cc(NC(=O)c2ccnc(N3CCC(N4CCOCC4)CC3)c2)cc(OC)c1OC`, the inhibition falls from 14.1% to 1.9%.

First: c1ccc(OCCNc2nc(N3CCC(N4CCOCC4)CC3)nc3c2ncn3-c2ccccc2)cc1
Second: Cn1c(Nc2nc(NCCN3CCOCC3)c3ncn(-c4ccccc4)c3n2)nc2ccccc21
The inhibition of the first is higher: 8.08% for the first, -13.6% for the second.

Going from `O=C(NCCOc1ccccc1)c1cnc(Nc2cccnc2)s1` to `CN(C)c1cccc(Nc2ncc(C(=O)Nc3ccc4c(c3)OCO4)s2)c1`, the inhibition rises from 4.63% to 24.2%.

Going from `O=C(c1cccnc1)N1CCCC(Nc2ccc3[nH]ncc3c2)C1` (stereo not drawn) to `Cc1cc(NCc2cccnc2)nc(-c2ccc(C(N)=O)cc2)n1`, the inhibition rises from -32% to 1.31%.

Compared with `Nc1cccc(-c2nc(NCc3nc4ccccc4[nH]3)c3ncn(Cc4ccc(C(F)(F)F)cc4)c3n2)c1`, `FC(F)(F)c1cccc(CNc2ncnc3nc(Nc4ccncn4)[nH]c23)c1` is higher in inhibition: -18.3% for the first, 14.3% for the second.

Compared with `COc1cc(Nc2cc(C(=O)NCc3ccccc3)ccn2)cc(OC)c1OC`, `CCNc1nc(C(=O)NCc2ccccc2)cs1` is lower in inhibition: 2.85% for the first, -2.48% for the second.

First: NC(=O)c1cccc(N2CCCC2CO)n1 (stereo not drawn)
Second: CCCNc1cc(NC2CCN(Cc3ccccc3)CC2)nc(N)n1
The inhibition of the first is lower: 1.37% for the first, 6.95% for the second.

First: COc1cc(NC(=O)[C@H](N)c2ccc(F)cc2)c(F)cc1-c1cn[nH]c1
Second: COc1cc(-c2cn[nH]c2)ccc1C(=O)NCCc1cccs1
The inhibition of the first is lower: 8.67% for the first, 15.3% for the second.

Going from `CC(=O)c1cccc(-c2nc3ccc(C(=O)NCCO)cc3s2)c1` to `Cc1cccc(CC(=O)Nc2cnn(-c3cccc(C(=O)Nc4ccc(N5CCOCC5)cc4)c3)c2)c1`, the inhibition rises from 0.91% to 16.2%.

Going from `CC(C)n1cnc2c(Nc3ccc(N4CCOCC4)cc3)nc(NC3CCC(O)CC3)nc21` (stereo not drawn) to `CC(C)N(CCNc1nc(Nc2ccccc2)nc2c1ncn2C(C)C)C(C)C`, the inhibition falls from 6.93% to 6.04%.

Going from `O=C(Nc1ccc(Oc2ccccc2)cc1)c1cncc(-c2ccc(C(=O)NC3CC3)cc2)c1` to `CN(C)c1cccc(Nc2nccc(Nc3ccccc3)n2)c1`, the inhibition rises from 9.5% to 13%.

Going from `COc1cc(Nc2ncnc3c2nc(N2CCN(Cc4ccc5c(c4)OCO5)CC2)n3C(C)C)cc(OC)c1OC` to `COc1ccc(CCNc2ncnc3c2nc(Nc2cccc(N(C)C)c2)n3C(C)C)cc1`, the inhibition rises from 10.6% to 27.5%.

First: COc1ccc(CCNc2cc(C)nc(NCc3ccc4c(c3)OCO4)n2)cc1
Second: CC(=O)Nc1ccc(Nc2cc(C)nc(NCc3ccc4c(c3)OCO4)n2)cc1
The inhibition of the first is higher: 15.4% for the first, 5.86% for the second.

Going from `COc1ccc2c(c1)C[C@H](C(=O)Nc1ccc(-c3cn[nH]c3)cc1N(C)CCN(C)C)NC2` to `Cc1cnc(N2CCc3ccccc3C2)nc1NCCN(C(C)C)C(C)C`, the inhibition falls from 5.32% to -16.8%.

`FC(F)(F)c1cccc(CNc2nc(N3CCN(c4ccccn4)CC3)nc3c2ncn3-c2ccsc2)c1` was tested, and the inhibition was 40.9% (active).
`FC(F)(F)c1cccc(CNc2nc(N3CCN(Cc4ccc5c(c4)OCO5)CC3)nc3c2ncn3-c2ccccc2)c1` was tested, and the inhibition was 36.7% (active).
In the case of `Cc1cnc(Nc2ccc(N3CCOCC3)cc2)nc1NCc1cccc(C(F)(F)F)c1`, the inhibition is reported as 41.4% (active).
With `FC(F)(F)c1cccc(CNc2nc(Nc3ccc(N4CCOCC4)cc3)nc3c2ncn3-c2ccsc2)c1` the inhibition was 41.6% (active).
In the case of `CC(C)n1cnc2c(NC3CCN(Cc4ccccc4)CC3)nc(Nc3ccc(N4CCOCC4)cc3)nc21`, the inhibition is reported as 45% (active).
In the case of `Cc1cc(Nc2ccc(N3CCOCC3)cc2)nc(NCc2ccc3c(c2)OCO3)n1`, the inhibition is reported as 37.3% (active).
For `Cc1cc(Nc2ccc3c(c2)OCO3)nc(Nc2cccc(N(C)C)c2)n1`, the inhibition was 62.2% (active).
In the case of `COc1ccc(CCNc2cc(C)nc(Nc3cccc(N(C)C)c3)n2)cc1`, the inhibition is reported as 70.9% (active).
With `Cc1ccccc1-c1cscc1Nc1cnn(-c2cccc(C(=O)Nc3ccc(N4CCOCC4)cc3)c2)c1` the inhibition was 37.8% (active).
